# Test results published in PMC8384837, “Expanding the binding specificity for RNA recognition by a PUF domain”.
# Where a chain is given by its changes, count along the chain named.
# Tests used:
# Assay in all cases: yeast three-hybrid, YBZ-1, SC-Leu-His + 0.5 mM 3-AT, 4 days
# Conditions in all cases: tags: N-Gal4 AD-HA kept; label: inside an RPR1-promoter hybrid RNA with tandem MS2 sites; ssRNA
# PUM1 PUF domain R2-PYE = PUM1 PUF domain R2-PYE (Homo sapiens, UniProt Q14671 828-1176, N899P;Q903E)
# Outline: (§1)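 Pumilio-1 PUF domain libraries, randomized (NNK) at the three base-contacting residues of each repeat, were co-expressed with matching RNA elements from a centromeric plasmid in strain YBZ-1 (LexA–MS2 coat fusion, HIS3 reporter). Transformants were plated on SC-Leu (input) and SC-Leu-His + 0.5 mM 3-AT (selection) for four days, and repeat regions were PCR-amplified and Illumina-sequenced. The interaction score is the log2 change in variant frequency from input to selection, with pseudocount 1 where absent.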
# PUM1 PUF domain R5-KSG = PUM1 PUF domain R5-KSG (Homo sapiens, UniProt Q14671 828-1176, C1007K;R1008S;Q1011G)
# Outline: as §1
# PUM1 PUF domain R6-QHR = molecular target: T1, PUM1 PUF domain R6-QHR (Homo sapiens, UniProt Q14671 828-1176, N1043Q;Y1044H;Q1047R)
# T1 sequence: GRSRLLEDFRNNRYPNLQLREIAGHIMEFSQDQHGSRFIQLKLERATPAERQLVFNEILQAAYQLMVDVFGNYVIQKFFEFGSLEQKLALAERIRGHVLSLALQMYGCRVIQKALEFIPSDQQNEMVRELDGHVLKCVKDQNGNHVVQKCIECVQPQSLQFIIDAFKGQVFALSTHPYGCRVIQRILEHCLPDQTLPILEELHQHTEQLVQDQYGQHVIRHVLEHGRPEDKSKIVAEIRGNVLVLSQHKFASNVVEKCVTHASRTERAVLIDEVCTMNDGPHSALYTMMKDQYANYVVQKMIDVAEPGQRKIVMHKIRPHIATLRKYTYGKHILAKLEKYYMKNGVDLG
# Outline: as §1
# PUM1 PUF domain R6-FWK = molecular target: T2, PUM1 PUF domain R6-FWK (Homo sapiens, UniProt Q14671 828-1176, N1043F;Y1044W;Q1047K)
# T2 sequence: T1 sequence with Q216F, H217W, R220K
# Outline: as §1
# PUM1 PUF domain R6-QWR = molecular target: T3, PUM1 PUF domain R6-QWR (Homo sapiens, UniProt Q14671 828-1176, N1043Q;Y1044W;Q1047R)
# T3 sequence: T1 sequence with H217W
# Outline: as §1
# PUM1 PUF domain R8-KRS = PUM1 PUF domain R8-KRS (Homo sapiens, UniProt Q14671 828-1176, N1122K;Y1123R;Q1126S)
# Outline: as §1
# PUM1 PUF domain R7-RWP = PUM1 PUF domain R7-RWP (Homo sapiens, UniProt Q14671 828-1176, S1079R;N1080W;E1083P)
# Outline: as §1
sequence,measurement,setting,value
GGCUAGAACUAGUGGAUCCCCCGGCGCCCGGCGGCUCGAGCCCGGGUAAGUGUAAAAAGUCUGCAUGCCGCCGGGCGCCAUGCCUGCAGGUCGACUCUAGAAAACAUG,binding signal,PUM1 PUF domain R2-PYE,5.7 log2 enrichment (interaction score)
GGCUAGAACUAGUGGAUCCCCCGGCGCCCGGCGGCUCGAGCCCGGGUAAGUGUCAAUAGUCUGCAUGCCGCCGGGCGCCAUGCCUGCAGGUCGACUCUAGAAAACAUG,binding signal,PUM1 PUF domain R5-KSG,3.24 log2 enrichment (interaction score)
GGCUAGAACUAGUGGAUCCCCCGGCGCCCGGCGGCUCGAGCCCGGGUAAGUGUUAAUAGUCUGCAUGCCGCCGGGCGCCAUGCCUGCAGGUCGACUCUAGAAAACAUG,binding signal,PUM1 PUF domain R5-KSG,2.98 log2 enrichment (interaction score)
GGCUAGAACUAGUGGAUCCCCCGGCGCCCGGCGGCUCGAGCCCGGGUAAGUGUAAAUAGUCUGCAUGCCGCCGGGCGCCAUGCCUGCAGGUCGACUCUAGAAAACAUG,binding signal,PUM1 PUF domain R6-QHR,6.41 log2 enrichment (interaction score)
same,binding signal,PUM1 PUF domain R6-FWK,2.07 log2 enrichment (interaction score)
same,binding signal,PUM1 PUF domain R6-QWR,2.53 log2 enrichment (interaction score)
same,binding signal,PUM1 PUF domain R8-KRS,1.29 log2 enrichment (interaction score)
GGCUAGAACUAGUGGAUCCCCCGGCGCCCGGCGGCUCGAGCCCGGGUAAGUCUAAAUAGUCUGCAUGCCGCCGGGCGCCAUGCCUGCAGGUCGACUCUAGAAAACAUG,binding signal,PUM1 PUF domain R7-RWP,4.98 log2 enrichment (interaction score)
GGCUAGAACUAGUGGAUCCCCCGGCGCCCGGCGGCUCGAGCCCGGGUAAGUGCAAAUAGUCUGCAUGCCGCCGGGCGCCAUGCCUGCAGGUCGACUCUAGAAAACAUG,binding signal,PUM1 PUF domain R6-QWR,2.4 log2 enrichment (interaction score)
GGCUAGAACUAGUGGAUCCCCCGGCGCCCGGCGGCUCGAGCCCGGGUAAGCGUAAAUAGUCUGCAUGCCGCCGGGCGCCAUGCCUGCAGGUCGACUCUAGAAAACAUG,binding signal,PUM1 PUF domain R8-KRS,3.28 log2 enrichment (interaction score)
